Consider eight compounds from PubChem BioAssay (NCI).

The structures appear in SMILES notation. This is part of a sample that, as a whole, favours compounds with a hit. Of some 79,000 tested, about 15% had one in any assay. A number with no mark means an inactive call. Active and inactive are the calls of the source. Cut-off read from the data, not from the text of the source: active = growth inhibition above about 70%; inactive = the rest.

This assay is described as follows: NCI Yeast Anticancer Drug Screen. Data for the rad50EPP+ strain (AID 151).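 Note: 0% = growth of vehicle-treated control cultures.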 The note with it: S. cerevisiae rad50 mutant strain, active compounds read high. The procedure: Growth inhibition of yeast strains with defined genetic alterations is measured as a screen for potential anti-cancer activity. Selected strains with alterations in DNA damage repair or cell cycle control were exposed to compounds and growth inhibition was measured relative to vehicle treated controls. The strain used in this assay is rad50EPP+

As for `Cc1ccc2nc(N/N=C/c3ccc(C)s3)cc(C)c2c1`, the growth inhibition was -15% (at 1.2 µM); -5% (at 3.7 µM); 2% (at 11.0 µM); 44% (at 33.0 µM); 70% (active) (at 100.0 µM).

For the compound `O=C(O)[C@H]1[C@@H](C2CCCCC2)O[C@@H](C2CCCCC2)O[C@H]1C(F)(F)F`, the growth inhibition was -4% (at 1.2 µM); -1% (at 3.7 µM); 2% (at 11.0 µM); -2% (at 33.0 µM); -3% (at 100.0 µM).

On to `O=C1c2ccccc2-c2ccc(NC(=O)C3CCCCC3C(=O)O)cc21` (stereo not given), for which the growth inhibition was 4% (at 1.2 µM); 15% (at 3.7 µM); 22% (at 11.0 µM); 34% (at 33.0 µM); 55% (at 100.0 µM).

As for `COc1ccc2c(C)cc(N/N=C/c3sccc3C)nc2c1`, the growth inhibition was -11% (at 1.2 µM); -10% (at 3.7 µM); -4% (at 11.0 µM); 24% (at 33.0 µM); 21% (at 100.0 µM).

`CCOc1ccc2ccc3cccnc3c2n1`: the growth inhibition (at 1.2 µM) was -8%; the growth inhibition (at 3.7 µM) is 11%; the growth inhibition (at 11.0 µM) was 23%; the growth inhibition (at 33.0 µM) was 61%; the growth inhibition (at 100.0 µM) is 88% (active).

Consider `Cc1nc2ccc(Br)cc2c(=O)n1-c1ccc(NC2OCC(O)C(O)C2O)cc1` (stereo not given), for which the growth inhibition reads like this: (at 1.2 µM) 1%; (at 3.7 µM) -1%; (at 11.0 µM) -1%; (at 33.0 µM) 5%; (at 100.0 µM) 13%.

Turning to `Nc1c([N+](=O)[O-])cc2c3c(cccc13)CC2`, the growth inhibition is 10% (at 1.2 µM); 32% (at 3.7 µM); 63% (at 11.0 µM); 74% (active) (at 33.0 µM); 71% (active) (at 100.0 µM).

As for `CN(C)c1ccc(C(c2ccc(Cl)cc2)c2ccc(N(C)C)cc2)cc1`, the growth inhibition runs as follows: (at 1.2 µM) 3%; (at 3.7 µM) 10%; (at 11.0 µM) 6%; (at 33.0 µM) -2%; (at 100.0 µM) 14%.
